Measured values taken from PubChem BioAssay.
The source made the active and inactive calls. Unless noted, how the calls were made is not given here.

What was measured:
[1] = system: Wnt5a (protein binding on small-molecule microarray); assay: Wnt5a binders on small-molecule microarray, primary screen, biophysical, 635/667 nm fluorescence (AID 1142); conditions: 635 nm fluorescence, higher = more signal;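 further: fluorescence read at 667 nm with signal to noise per printed feature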
[2] = cell viability in Huh7 cells, primary screen, cytotoxicity control for HCV replication inhibitor project, CellTiter-Glo luminescence, basal, 48 h (AID 1143); conditions: Huh7 HCV replicon, higher = more signal, called active from +8 up or from −8 down;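 further: Huh7 hepatoma cells carrying a hepatitis C replication reporter with no stimulus; test concentration not given here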
[3] = P. aeruginosa biofilm formation inhibitors, primary screen, PAO1 strain, BacTiter-Glo luminescence, LB-PBS (AID 1144); conditions: 12 h, higher = more signal
[4] = CREB reporter modulators without forskolin, primary screen, cell-based, PC12, CRE-LacZ reporter, unstimulated (AID 1145); conditions: no forskolin, luminescence, 4.5 h, higher = more signal, called active from +8 up or from −8 down
[5] = CREB reporter modulators under forskolin, primary screen, cell-based, PC12, CRE-LacZ reporter, forskolin-stimulated (AID 1146); conditions: luminescence, 4.5 h, higher = more signal, called active from +8 up or from −8 down;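 further: PC12 cells with 6xCRE LacZ reporter stimulated by forskolin 10 µM; beta-galactosidase reporter signal reflecting CREB driven transcription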
[6] = biological target: Streptavidin (Streptomyces avidinii) (UniProt P22629); assay: streptavidin binders on small-molecule microarray, primary screen, artefact control for SMM compound annotation, biophysical, 635/667 nm fluorescence (AID 1147); conditions: streptavidin binding, higher = more signal;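 further: signal reflects streptavidin binding to arrayed compounds as a control protein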
Chain of Streptavidin (Streptomyces avidinii) (P22629 whole entry, looked up): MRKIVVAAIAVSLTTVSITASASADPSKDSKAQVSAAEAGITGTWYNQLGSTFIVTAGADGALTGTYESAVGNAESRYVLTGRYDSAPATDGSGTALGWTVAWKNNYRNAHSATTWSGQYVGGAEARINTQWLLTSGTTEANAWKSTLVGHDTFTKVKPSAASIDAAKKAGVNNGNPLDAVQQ

[7] = small-molecule binders of probe aInhba, primary screen, biochemical, small-molecule microarray, 635/667 nm fluorescence (AID 1148); conditions: higher = more signal;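 further: score merges 667nm spot fluorescence with signal-to-noise for antibody binding to printed compounds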
Torsin-1A (Homo sapiens) [8] = biological target: Torsin-1A (Homo sapiens) (UniProt O14656); assay: torsin A binders from cell lysate, primary screen, small-molecule microarray, wild-type, 635/667 nm (AID 1149); conditions: COS7 hTOR1A-WT lysate, 635 nm fluorescence, higher = more signal
Chain of Torsin-1A (Homo sapiens) (O14656 whole entry, looked up): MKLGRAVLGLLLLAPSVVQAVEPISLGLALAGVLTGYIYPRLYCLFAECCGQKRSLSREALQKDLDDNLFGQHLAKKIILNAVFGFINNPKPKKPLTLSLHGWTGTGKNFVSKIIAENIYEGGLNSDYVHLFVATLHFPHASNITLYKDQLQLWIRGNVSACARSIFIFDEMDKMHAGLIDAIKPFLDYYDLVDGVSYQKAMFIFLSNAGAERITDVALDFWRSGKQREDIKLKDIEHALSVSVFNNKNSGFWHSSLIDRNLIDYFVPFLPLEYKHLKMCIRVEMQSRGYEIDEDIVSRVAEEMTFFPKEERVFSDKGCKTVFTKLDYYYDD

Torsin-1A (Homo sapiens) [9] = biological target: Torsin-1A (Homo sapiens) (UniProt O14656); assay: small-molecule binders of mutant TOR1A in lysate, primary screen, cell lysate, small-molecule microarray, COS7 lysate, 635/667 nm fluorescence (AID 1150); conditions: COS7 hTOR1A mutant lysate, 635 nm fluorescence, higher = more signal;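 further: score pools 667 nm emission and signal to noise measuring lysate protein binding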
[10] = system: Sonic hedgehog protein (Shh); assay: small-molecule binders of Shh protein, primary screen, biochemical, small-molecule microarray, 635/667 nm fluorescence (AID 1151); conditions: small-molecule microarray binding, 635 nm fluorescence; higher = more signal;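 further: Shh protein binding to compounds spotted on small-molecule microarray slides; score combines spot fluorescence intensity with signal-to-noise across triplicate slides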

Row | SMILES | composite z-score [1] | z-score [2] | z-score [3] | z-score [4] | z-score [5] | composite z-score [6] | composite z-score [7] | composite z-score (Torsin-1A (Homo sapiens) [8]) | composite z-score (Torsin-1A (Homo sapiens) [9]) | composite z-score [10]
1 | C=C[C@H](COC(C)=O)N(Cc1ccc(OC(C)=O)c(OC)c1)S(=O)(=O)c1ccc(Br)cc1 | 0.714 | -2.08 (inactive) | -0.569 (inactive) | 0.195 (inactive) | -1.9 (inactive) | 1.12 | 0.0219 | 1.85 | 2.14 | 1.75
2 | COCCOC(=O)N1C(=O)[C@@]2(c3cc(C#CC4=CCCCC4)ccc31)[C@H](C(=O)NC[C@H](O)c1ccccc1)[C@H]1C(=O)O[C@H](c3ccccc3)[C@H](c3ccccc3)N1[C@@H]2c1ccc(O)cc1 | 0.236 | -3.91 (inactive) | 1.19 (inactive) | 0.208 (inactive) | -1.04 (inactive) | 1 | 0.221 | 0.838 | 0.652 | 1.34
3 | COC(=O)C1=CC(CCCO)=CC(C2CC2)N(Cc2sc3ccccc3c2Cl)C=C1C(=O)OC (stereo not given) | 0.351 | -3.83 (inactive) | 0.989 (inactive) | -0.464 (inactive) | 0.106 (inactive) | 2.17 | 0.19 | 0.688 | 0.806 | -0.112
4 | COCCOC(=O)N1C(=O)[C@@]2(c3cc(C#CCC(C(=O)OC)C(=O)OC)ccc31)[C@H](C(=O)N1CCCCCCC1)[C@H]1C(=O)O[C@H](c3ccccc3)[C@H](c3ccccc3)N1[C@@H]2c1ccc(OCCO)cc1 | 1.42 | -2.31 (inactive) | -1.02 (inactive) | -1.15 (inactive) | -0.0519 (inactive) | 3.01 | 1.69 | 2.01 | 1.87 | 2.32
5 | COC(=O)[C@@]1(Cc2ccccc2)[C@H]2c3cc(C(=O)N4CCCC4)n(C)c3C[C@H]2CN1C(=O)c1ccccc1 | 0.0131 | -1.6 (inactive) | 0.218 (inactive) | -0.182 (inactive) | 0.504 (inactive) | 1.64 | 0.271 | -0.212 | 0.0645 | -0.157
6 | CC(C)NC(=O)[C@@]1(Cc2ccccc2I)c2ccccc2C(=O)N(Cc2ccccc2)[C@H]1c1ccc(CO)cc1 | 0.107 | -2.05 (inactive) | -0.549 (inactive) | -0.231 (inactive) | 0.0359 (inactive) | 0.0632 | 0.817 | 0.484 | -0.181 | 1.39
7 | [N-]=[N+]=Nc1ccccc1[C@@H]1OC(c2ccc(OCCCO)cc2)=N[C@]1(CCS(=O)(=O)c1ccccc1)C(=O)N1CCOCC1 | 1.3 | -2.26 (inactive) | -0.199 (inactive) | 1.8 (inactive) | -1.49 (inactive) | 1.52 | 0.165 | 0.46 | 1.63 | -0.29
8 | O=C(CCN1CCOCC1)c1cccc(O)c1 | 0.361 | -2.97 (inactive) | -0.779 (inactive) | 0.182 (inactive) | 5.37 (inactive) | 0.802 | -0.0962 | 2.59 | 1.38 | 1.82
9 | O=C1O[C@H](c2ccccc2)[C@H](c2ccccc2)N2[C@H]1[C@@H](C(=O)O)[C@]1(C(=O)Nc3ccc(C#CC4(O)CCCCCC4)cc31)[C@H]2c1ccc(OCCO)cc1 | -0.0477 | -0.551 (inactive) | -1.01 (inactive) | 5.5 (inactive) | 14.7 (active) | 1.52 | 0.122 | 0.477 | 0.617 | 0.258
10 | CCCN1C(=O)[C@]2(COC(c3ccc(OCCCO)cc3)=N2)Cc2ccccc21 | 0.526 | -1.62 (inactive) | 0.786 (inactive) | 0.913 (inactive) | -1.39 (inactive) | 0.0066 | 0.0756 | 0.416 | 0.01 | 0.184
11 | CCCCC=C[C@@H](NC(=O)c1ccc(C(=O)OC)cc1)c1ccccc1 | 0.301 | -2.79 (inactive) | 0.806 (inactive) | -0.185 (inactive) | 1.11 (inactive) | 0.994 | 0.143 | -0.225 | 0.241 | 0.185
12 | COCCOC(=O)N1C(=O)[C@@]2(c3cc(C#CCCO)ccc31)[C@H](c1ccccc1OCCO)N1[C@H](c3ccccc3)[C@H](c3ccccc3)OC(=O)[C@H]1[C@@H]2C(=O)N1CCN(c2ncccn2)CC1 | 0.544 | -1.01 (inactive) | 0.566 (inactive) | -0.329 (inactive) | 1.99 (inactive) | 1.41 | 0.262 | 0.0623 | 0.835 | 1.37
13 | O=C1C[C@]2(c3ccc([N+](=O)[O-])cc3)C(=O)N(CC(F)(F)F)c3cc(CO)ccc3[C@H]2N1CC12CC3CC(CC(C3)C1)C2 | -0.171 | -1.89 (inactive) | -0.892 (inactive) | -0.698 (inactive) | 0.0632 (inactive) | -0.143 | 0.0091 | -0.662 | -0.156 | 0.277
14 | CC(C)OC(=O)CC(=O)CC(O)c1ccc(C#N)cc1 (stereo not given) | -0.0818 | -1.68 (inactive) | -0.577 (inactive) | -0.583 (inactive) | -1.27 (inactive) | -0.425 | 0.0816 | 2.11 | 2 | -0.305
15 | O=C/C=C/c1ccc(Cl)cc1 | 0.268 | -2.45 (inactive) | -0.421 (inactive) | -0.258 (inactive) | 0.716 (inactive) | -0.359 | -0.179 | -1.01 | -0.786 | -0.823
16 | CCCC[C@@H]1C[C@H]1[C@@H](NC(=O)c1ccc(-c2ccccc2)cc1)c1ccc(-c2ccccc2)cc1 | 0.198 | -2.94 (inactive) | 0.0911 (inactive) | 0.394 (inactive) | 1.7 (inactive) | 0.305 | 0.0111 | 0.0287 | -0.0963 | 2.02
17 | C=C(COC)/C(=C/C[C@H](OC(=O)c1ccncc1)c1cccc(OCCO)c1)c1cc(C(=O)OC)ccc1OC | 0.176 | -0.865 (inactive) | 0.358 (inactive) | 8.63 (active) | -0.616 (inactive) | -0.258 | -0.024 | 0.63 | 0.849 | 1.38
18 | C#CCN(C(/C=C/c1ccccc1)CO)C(C(=O)O)c1ccccc1 (stereo not given) | 0.0265 | -3.59 (inactive) | 1.13 (inactive) | -0.0487 (inactive) | -0.53 (inactive) | 0.18 | 0.0391 | -0.407 | -0.959 | -0.514
19 | Cc1ccc(F)cc1S(=O)(=O)N[C@@H]1CCN(Cc2ccc(-c3ccccc3)cc2)C1 | 0.116 | -6.41 (inactive) | 0.00325 (inactive) | 6.48 (inactive) | 0.959 (inactive) | -0.164 | -0.128 | 0.606 | 0.743 | 0.98
20 | COc1ccc(C#Cc2ccc3c(c2)[C@]2(C(=O)N3)[C@H](c3ccc(O)cc3)N3[C@H](c4ccccc4)[C@H](c4ccccc4)OC(=O)[C@H]3[C@@H]2C(=O)NC[C@H](O)c2ccccc2)cc1 | 0.365 | -3.5 (inactive) | -0.654 (inactive) | -0.0246 (inactive) | -1.12 (inactive) | 0.153 | -0.0606 | 0.215 | 0.488 | 1.05
21 | COc1ccc(C#Cc2ccc3c(c2)[C@]2(C(=O)N3)[C@H](c3ccc(O)cc3)N3[C@H](c4ccccc4)[C@H](c4ccccc4)OC(=O)[C@H]3[C@@H]2C(=O)N2CCCCCCC2)cc1 | 1.12 | -3.96 (inactive) | -1.42 (inactive) | 0.0653 (inactive) | -0.648 (inactive) | 1.9 | 1.43 | 1.55 | 1.43 | 2.09
22 | CC(C)N1C(=O)[C@@]2(c3ccc([N+](=O)[O-])cc3)CC(=O)N(CC34CC5CC(CC(C5)C3)C4)[C@@H]2c2ccc(CO)cc21 | -0.61 | -0.36 (inactive) | -0.292 (inactive) | 0.452 (inactive) | -0.41 (inactive) | -0.842 | 0.195 | -1.81 | -0.858 | 0.453
23 | COc1ccc([Si](C)(C)[C@@H]2[C@@H](CC(=O)N3CCC[C@H]3CO)O[C@]3(C(=O)N(C)c4c(Br)cc(C)cc43)[C@H]2C)cc1 | 0.29 | -2.39 (inactive) | 0.74 (inactive) | 6.67 (inactive) | 0.157 (inactive) | 0.367 | -0.103 | 0.178 | 0.67 | 1.43
24 | CCOC(=O)C[C@H]1[C@H](OC(=O)Cc2ccc3c(c2)OCO3)[C@@H](NC(=O)c2ccc(-c3ccccc3)cc2)c2cc(OCCCO)ccc2N1C(=O)c1ccccc1 | 0.0105 | -0.299 (inactive) | -1.24 (inactive) | 3.12 (inactive) | -1.27 (inactive) | 0.0534 | 0.0906 | 0.328 | 0.132 | 0.358
25 | COc1ccc([Si](C)(C)[C@@H]2[C@@H](CCn3cc([C@H](O)c4ccccc4)nn3)O[C@]3(C(=O)N(Cc4cccc(N5CCOC5=O)c4)c4ccccc43)[C@H]2C)cc1 | -0.105 | -1.08 (inactive) | -1.69 (inactive) | 0.134 (inactive) | -1.36 (inactive) | -0.469 | -0.292 | -0.568 | -0.668 | -0.98
26 | C=CCC(OC(C)=O)[C@@H]1[C@@H](N(Cc2ccc(-c3ccccc3)cc2)C(=O)Cc2ccc(OC)cc2)c2cc(OCCCO)ccc2N1C(=O)c1ccc2ccccc2n1 (stereo not given in full) | -0.167 | -1.53 (inactive) | 0.321 (inactive) | 0.409 (inactive) | 0.677 (inactive) | 0.437 | -0.0471 | -0.0598 | 0.0615 | -0.111
27 | COCCOC(=O)N1C(=O)[C@@]2(c3cc(C#CCC(C(=O)OC)C(=O)OC)ccc31)[C@H](c1ccc(O)cc1)N1[C@H](c3ccccc3)[C@H](c3ccccc3)OC(=O)[C@H]1[C@@H]2C(N)=O | 0.641 | -0.427 (inactive) | 0.075 (inactive) | -0.329 (inactive) | 0.305 (inactive) | 1.04 | 0.215 | 1.61 | 1.35 | 0.922
28 | COc1ccc([Si](C)(C)[C@H]2[C@H](CCn3cc([C@H](O)c4ccccc4)nn3)O[C@@]3(C(=O)N(Cc4cccc(N5CCC5=O)c4)c4ccccc43)[C@@H]2C)cc1 | 0.42 | -1.67 (inactive) | 0.115 (inactive) | 2.55 (inactive) | -0.157 (inactive) | 0.552 | -0.045 | 0.358 | 0.0772 | 1.9
